The list is not random: actives were taken first. Their share in the collection is about 11%.
IMPase cell inh = IMPase inhibition in cells. CHO-M1 cells, IP1 accumulation, HTRF TR-FRET ratio. inhibition (IP1 accumulation), % at 46.1 µM. 120,000 tested, under 10 active; active = well fitted curve in the direction sought with a large enough effect in the signal ratio, not every such curve was filed as active; inconclusive = small, poorly fitted or top-dose-only effect, or a change in a side signal; inactive = no such curve, though single readings can be large or run the other way; the % refers to the signal ratio;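 note: cells stimulated with carbachol in lithium chloride buffer; plate controls were DMSO basal wells for no effect and reference inhibitor wells for full effect; higher means more IMPase inhibition seen as more IP1 and lower FRET ratio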
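Cellular IMPase inhibition is scored as a rise in cytosolic IP1, detected by competitive TR-FRET between d2-labelled IP1 and a europium anti-IP1 antibody. M1-expressing CHO cells were stimulated with carbachol for 30 min at 37C, with lithium (50 mM LiCl) present in the buffer.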
HPGD inh = blocks human HPGD enzyme activity | 150,000 compounds, 4.3% hits | AID 894 | Potency, µM, for the others: at the top dose activity change, negative = inhibition, actives largely listed as inhibitors | purified HPGD, NADH fluorescence kinetic, PGE2 substrate | P15428; note: potency is the fitted concentration of half-maximal effect
Target sequence (P15428 whole entry, looked up): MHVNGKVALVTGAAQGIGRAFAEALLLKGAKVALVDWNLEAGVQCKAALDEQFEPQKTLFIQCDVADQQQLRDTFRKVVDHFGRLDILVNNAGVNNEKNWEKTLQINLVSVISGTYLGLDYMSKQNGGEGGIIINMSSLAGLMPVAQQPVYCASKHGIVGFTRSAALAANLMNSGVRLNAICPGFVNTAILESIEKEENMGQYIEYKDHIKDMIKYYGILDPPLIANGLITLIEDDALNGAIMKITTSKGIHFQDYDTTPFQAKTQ
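20 nM HPGD preincubated 15 min at room temperature with compound in 50 mM Tris-HCl pH 8, 0.01% Tween 20. Started with 1 mM NAD+ and 30 uM prostaglandin E2; NADH fluorescence (360/450 nm) read 5 times over 30-s intervals, last minus first.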
IMPase Li inh = cell-permeable IMPase inhibitors with lithium potentiation | AID 1457 | Potency, µM (series often up to 59.4 µM), without a hit: top-dose activity, negative = IMPase inhibition, hits mostly inhibitors | CHO-M1 cells, IP1 TR-FRET (IP-One), carbachol + lithium | 210,000 compounds, 0.35% hits; active = well fitted inhibition curve with a large enough effect; inconclusive = small, poorly fitted or top-dose-only effect; inactive = no such curve, though single readings can be large or run the other way;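 note: IP1 builds up when IMPase is blocked and the TR-FRET signal falls; potency is the fitted concentration of half-maximal effect; plate controls were basal vehicle for no effect and high inhibitor control for full effect; nearly all actives have a fitted effect of over 50% in size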
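Readout is a homogeneous TR-FRET IP1 immunoassay (Ex 320, Em 665 and 620), where raised cytosolic IP1 lowers signal. Cells were CHO-M1 treated 30 min at 37C with test compounds plus a little lithium; AC50 values came from Hill-equation fitting.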
ALDH1A1 inh = ALDH1A1 (human) enzyme inhibition; Purified ALDH1A1, NADH fluorescence, propionaldehyde substrate; Potency, µM (titrated, usually from 75.3 µM), without a hit: at the top dose activity, negative = inhibition, most hits filed as inhibitors; 220,000 compounds, 7.3% hits;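 note: potency is the fitted concentration of half-maximal effect; plate controls were no enzyme wells and a reference inhibitor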
Target sequence (P00352 whole entry, looked up): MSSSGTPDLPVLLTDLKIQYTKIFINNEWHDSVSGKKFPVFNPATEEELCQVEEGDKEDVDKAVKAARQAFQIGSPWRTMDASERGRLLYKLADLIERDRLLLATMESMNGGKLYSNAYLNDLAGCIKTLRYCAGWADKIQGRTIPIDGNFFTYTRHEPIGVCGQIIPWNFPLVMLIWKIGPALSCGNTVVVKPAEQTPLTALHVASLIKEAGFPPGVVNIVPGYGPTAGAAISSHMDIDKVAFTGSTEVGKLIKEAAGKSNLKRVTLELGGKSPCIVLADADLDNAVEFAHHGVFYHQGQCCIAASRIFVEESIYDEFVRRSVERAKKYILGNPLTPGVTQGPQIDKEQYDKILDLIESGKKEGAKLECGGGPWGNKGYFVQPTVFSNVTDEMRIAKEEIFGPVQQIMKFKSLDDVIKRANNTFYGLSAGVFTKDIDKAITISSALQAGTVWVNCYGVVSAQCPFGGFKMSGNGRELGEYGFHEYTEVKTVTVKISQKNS
PNC inhibitor = inhibitors of perinucleolar compartment assembly | PC3M PTB-GFP, PNC prevalence imaging, 16 h; hits give low values | activity change (PNC), negative = inhibition, % at 10 µM | 140,000 compounds, 3.1% hits | AID 2417;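 active = readout at or below -70, meaning at least 70% loss of cells showing the perinucleolar compartment, a nuclear body marking cancer cells; inconclusive = readout between -30 and a set limit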;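 note: plate controls were DMSO wells for no effect and camptothecin positive control wells for full effect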
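Compounds are pinned in duplicate onto adhered PC3M cells stably expressing GFP-tagged PTB and incubated 16 h at 37 C. Cells are then fixed, nuclei stained with Hoechst, and PNC-positive cells counted.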
Starred values were filed as active, the others as inactive; ! = not active in a repeat; [ ] = remark or other dose. Unless noted, calls come from the whole dose curve; as a rule, active = well fitted inhibition curve with a large enough effect (not every such curve was filed as active); inconclusive = small, poorly fitted or top-dose-only effect, or another doubt; inactive = no such curve, though single readings can be large or run the other way. Unless noted, % is set by controls: 0 for no effect and ±100 for the full control effect.

How did CNC(=O)CSP(=S)(OC)OC do in these assays?
HPGD inh: -8%; IMPase Li inh: -4%; ALDH1A1 inh: inconclusive

Results for Nc1ccccc1-c1ccccc1 ?
HPGD inh: -12%; IMPase Li inh: -4%; ALDH1A1 inh: inconclusive

What do the screens show for `CCCN(CCC)C(=O)Cc1c(-c2ccc(Cl)cc2)nc2c(Cl)cc(Cl)cn12`?
IMPase cell inh: 1; HPGD inh: -19%; IMPase Li inh: 10µM*; ALDH1A1 inh: 6%

How did CC(C)C1C(=O)N2CCC[C@H]2[C@]2(O)O[C@](NC(=O)[C@@H]3C=C4c5cccc6[nH]cc(c56)C[C@H]4N(C)C3)(C(C)C)C(=O)N12 (some centres not stated) do in these assays?
IMPase Li inh: 6%; ALDH1A1 inh: inconclusive

How did CC(Cc1cccc(C(F)(F)F)c1)NCCCc1ccccc1 (configuration not stated) do in these assays?
IMPase Li inh: -7%; ALDH1A1 inh: -12%

How did Cc1cccc(N=Cc2c(O)n(-c3ccccc3C)c(=O)[nH]c2=O)c1 do in these assays?
IMPase cell inh: 8; HPGD inh: inconclusive; IMPase Li inh: -1%[38.3 µM]; ALDH1A1 inh: 25µM*; PNC inhibitor: 4

What do the screens show for `Cc1nc2cc(C(=O)N3CCC4(CC3)OCCO4)ccc2n1-c1ccc(Br)cc1`?
IMPase cell inh: -6; HPGD inh: 8.9µM*; IMPase Li inh: -8%[38.3 µM]; ALDH1A1 inh: inconclusive; PNC inhibitor: 34

How did COc1ccc(OC)c(N2C(=O)NC(=O)/C(=C\c3ccc([N+](=O)[O-])s3)C2=O)c1 do in these assays?
IMPase Li inh: 8%; ALDH1A1 inh: 25µM*

What do the screens show for `COP(=S)(OC)SCN1C(=O)c2ccccc2C1=O`?
IMPase cell inh: -8; HPGD inh: 20µM*; IMPase Li inh: 0%[38.3 µM]; ALDH1A1 inh: inconclusive; PNC inhibitor: -24

What do the screens show for `CCOC(=O)N1CCN(Cc2ccccc2F)CC1`?
IMPase cell inh: -5; HPGD inh: -1%; IMPase Li inh: -8%[38.3 µM]; ALDH1A1 inh: 14µM*; PNC inhibitor: 9

Results for CC1=CC(=O)c2c(O)cccc2C1=O ?
IMPase cell inh: 23; HPGD inh: 25µM*!; IMPase Li inh: 33%; ALDH1A1 inh: 16µM*

What do the screens show for `CC(C)c1cc2c(c(O)c1O)[C@@]1(C(=O)O)CCCC(C)(C)[C@@H]1CC2`?
HPGD inh: 16µM*; IMPase Li inh: 24%; ALDH1A1 inh: 14µM*

What do the screens show for `CC1(C)C2C[C@@H](O)[C@]3(C)C(CC[C@@]4(C)[C@H](c5ccoc5)C[C@H]5O[C@]543)[C@@]2(C)[C@@H](O)C[C@H]1O` (some centres not stated)?
HPGD inh: -8%; IMPase Li inh: 8%; ALDH1A1 inh: -4%

How did Nc1ncc([N+](=O)[O-])s1 do in these assays?
HPGD inh: inconclusive; IMPase Li inh: 19%; ALDH1A1 inh: 25µM*

How did O=C1NC(=O)C(C(CC(=O)c2ccccc2)c2ccccc2)C(=O)N1 (configuration not stated) do in these assays?
IMPase Li inh: 5%; ALDH1A1 inh: 0.1µM*

What do the screens show for `c1ccc2c(c1)CC1CNCc3cccc(c31)S2` (configuration not stated)?
HPGD inh: -2%; IMPase Li inh: -18%; ALDH1A1 inh: 1%; PNC inhibitor: -117*

Results for O=CN1CCCCC1C1CC[C@H]2CCCCN2C1 (some centres not stated) ?
IMPase cell inh: 3; HPGD inh: -2%; IMPase Li inh: 13%; ALDH1A1 inh: 6%

How did O=C(O)CCn1cc(C=C2C(=O)NC(=S)NC2=O)c(-c2cccc(Cl)c2)n1 do in these assays?
IMPase Li inh: 5%; ALDH1A1 inh: 3.5µM*

What do the screens show for `N#CS.N=C=S.N=C=S.[Cu].[NH2-].[NH2-].[NH2-].[NH2-].c1ccc2ncccc2c1`?
HPGD inh: -3%; IMPase Li inh: -10%; ALDH1A1 inh: 3.5µM*

How did CN1CC(C(=O)c2ccc(Cl)cc2)C(c2ccc(N(C)C)cc2)C1 (configuration not stated) do in these assays?
IMPase Li inh: 16%; ALDH1A1 inh: 10µM*

What do the screens show for `CCN(CC)C(=O)c1ccc(NC(=O)CCCSc2ccccc2)cc1`?
IMPase Li inh: 2%; ALDH1A1 inh: -6%

How did c1ccc(C2CO2)cc1 (configuration not stated) do in these assays?
HPGD inh: -8%; IMPase Li inh: 12%; ALDH1A1 inh: 6%

Results for Cc1cc(C=C2C(=O)N(C)C(=S)N(C)C2=O)c(C)n1C1CCCC1 ?
IMPase cell inh: 1; HPGD inh: -13%; IMPase Li inh: 39%[38.3 µM]; ALDH1A1 inh: 22µM*; PNC inhibitor: 58

How did CCN1C(=O)C(=Cc2cc(C)n(C3CC3)c2C)C(=O)N(CC)C1=S do in these assays?
IMPase cell inh: -8; HPGD inh: -19%; IMPase Li inh: -10%; ALDH1A1 inh: 10µM*; PNC inhibitor: 3

How did COP(=O)(OC)c1nc(-c2cccc3ccccc23)oc1NCCc1ccccc1 do in these assays?
HPGD inh: inconclusive; IMPase Li inh: -5%; ALDH1A1 inh: inconclusive; PNC inhibitor: -91*

What do the screens show for `COC(=O)C(O)C(O)(CCC(C)C)C(=O)OC1C(OC)=CC23CCCN2CCc2cc4c(cc2C13)OCO4` (configuration not stated)?
HPGD inh: 0%; IMPase Li inh: -1%; ALDH1A1 inh: 8%

Results for Cc1ccc(C[N+](C)(C)C)o1 ?
IMPase cell inh: -9; HPGD inh: 3%; IMPase Li inh: 38%; ALDH1A1 inh: -17%

What do the screens show for `Cc1ccc(CN2CCN(Cc3ccccc3F)CC2)cc1`?
IMPase Li inh: 11%; ALDH1A1 inh: inconclusive

Results for O=C1NC(=O)C(=C/C=C/c2coc3ccc(Br)cc3c2=O)C(=O)N1 ?
ALDH1A1 inh: 3.2µM*

Results for N[C@H](Cn1ccc(=O)[nH]c1=O)C(=O)O ?
IMPase cell inh: -1

How did COc1ccccc1C1=NCc2nnc(C)n2-c2ccc(Cl)cc21 do in these assays?
HPGD inh: 28µM*; IMPase Li inh: 9%; ALDH1A1 inh: 13%; PNC inhibitor: 9

What do the screens show for `N[C@@H](Cc1c[nH]c2cc([N+](=O)[O-])ccc12)C(=O)O`?
HPGD inh: -8%; IMPase Li inh: -3%; ALDH1A1 inh: 4%[13.5 µM]

How did C=CCN1CCc2cccc3c2[C@@H]1Cc1ccc(O)c(O)c1-3 do in these assays?
IMPase cell inh: -1

Screens: PubChem, National Center for Advancing Translational Sciences (NCATS)
